In PubChem BioAssay (NCI) one finds growth data, which are given here for 30 compounds.

This is part of a sample that, as a whole, favours compounds with a hit. Of some 83,000 tested, about 20% had one in any assay.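 Testing used 96-well plates and a 48-hour single-concentration exposure. Example: -40 means 40% of the starting cells died.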 Unmarked numbers belong to inactive results. Active and inactive are the calls of the source. The calls were made as follows: active = growth percent below 10; inactive = the rest.

Common to all, as to assay: NCI-60 one-dose screen, 48 h (100 = growth as untreated, 0 = no growth, -100 = all killed)
Holding throughout (conditions): 10 µM unless noted

In assay [1] the test system is T-47D breast.
Assay [2] relates to BT-549 breast.
Assay [3] relates to MDA-MB-435 melanoma.
Assay [4] deals with SW-620 colon.
Assay [5] deals with MCF7 breast.
Assay [6] relates to HCT-116 colon.
The test system of assay [7] is HCC-2998 colon.
The subject of assay [8] is KM12 colon.

As for `CC(=O)OCc1nc(C#N)c(N(C)C)o1`, the growth is 83.9% in assay [1]; 91.2% in assay [2]; 100% in assay [3]; 101% in assay [4]; 92.9% in assay [5]; 93.4% in assay [6]. Moreover, the growth in assay [7] was 97%; in assay [8] it was 110%.

Regarding `C=CCn1c(SCC(=O)Nc2ccc(C(=O)/C=C/c3ccc(Cl)cc3)cc2)nnc1-c1cc(-c2ccc(S(N)(=O)=O)cc2)nc2ccccc12`, the growth in assay [1] was 81.8%; in assay [2], 80.5%; in assay [3] it was 76.1%; in assay [4], 100%; in assay [5] it was 38.6%; in assay [6], -31.5% (active). For the same compound, the figures for the growth in assay [7] and in assay [8] were 101% and 87.2%, respectively.

Consider `COc1cc(C(=O)n2nc(N3CCN(C)CC3)c3cc(N)ccc32)cc(OC)c1OC`, for which the growth in assay [1] was 57.7%; in assay [2], 27.9%; in assay [3], -12% (active); in assay [4], 30%; in assay [5] it was 11.6%; in assay [6] it was 7.66% (active). In addition, the results for the growth in assay [7] and in assay [8] were 89.7% and 57.9%, respectively.

Take `O=C1/C(=C/c2ccc(Cl)c(Cl)c2)CN(C(=O)C(Cl)Cl)C/C1=C\c1ccc(Cl)c(Cl)c1`: the growth is -36.7% (active) in assay [1]; -58.5% (active) in assay [2]; -68.7% (active) in assay [3]; -71.5% (active) in assay [4]; -57.7% (active) in assay [5]; -92.5% (active) in assay [6]. The values for the growth in assay [7] and in assay [8] were -88.8% (active) and -71.2% (active), respectively.

For the compound `O=C1Nc2ccccc2/C1=C\c1nc(-c2ccccc2F)n2ccccc12`, the growth in assay [1] was 21.2%; in assay [2], 24.5%; in assay [3] it was 44.1%; in assay [4], 26.2%; in assay [5], 27.8%; in assay [6], -36.4% (active). Further, the growth in assay [7] is 86.1%; in assay [8] it was 34.4%.

In the case of `COc1cc(OC)cc(C2=C3CC[C@@H]4[C@H](CC[C@]5(C)C(=O)CC[C@@H]45)C3=CC3C(O)c4cccnc4N4C(=O)COC234)c1` (stereo not given in full), the growth in assay [1] was 107%; in assay [2], 94.7%; in assay [3] it was 104%; in assay [4], 103%; in assay [5], 103%; in assay [6], 97%. For the same compound, the growth is 96.6% in assay [7] and 102% in assay [8].

`CCOC(=O)C(=Cc1cccc(Br)c1)C(=O)OCC`: the growth is 1.63% (active) in assay [1]; 28% in assay [2]; 23.7% in assay [3]; 25.9% in assay [4]; 11% in assay [5]; 14% in assay [6]. In addition, the results for the growth in assay [7] and in assay [8] were 101% and 11.9%, respectively.

Turning to `Cc1noc(C)c1C(=O)OCc1coc2ccccc2c1=O`, the growth was 28% in assay [1]; 69.2% in assay [2]; 59.8% in assay [3]; 32.1% in assay [4]; 49.6% in assay [5]; 41.4% in assay [6]. The growth was 105% in assay [7] and 95.8% in assay [8].

Consider `C#CCOc1ccc2ncnc(Nc3cccc(NC(=O)C=C)c3)c2c1`, for which the growth in assay [1] was 70.6%; in assay [2], 46.6%; in assay [3] it was 69.1%; in assay [4], 90.3%; in assay [5], 60.5%; in assay [6], 74.4%. For the same compound, the growth is 90.8% in assay [7] and 83.5% in assay [8].

For the compound `CS(=O)(=O)c1cccc(-c2c(-c3cccc(OS(N)(=O)=O)c3)nc3sccn23)c1`, the growth is 79.3% in assay [1]; 100% in assay [2]; 102% in assay [3]; 99.7% in assay [4]; 92% in assay [5]; 97.9% in assay [6]. In addition, the results for the growth in assay [7] and in assay [8] were 104% and 103%, respectively.

On to `CC1=C(Nc2ccc(N3CCN(C)CC3)cc2)C(=O)c2cncnc2C1=O`, for which the growth in assay [1] is -44.2% (active); in assay [2], 101%; in assay [3], -83.7% (active); in assay [4] it was 75.8%; in assay [5], 61.9%; in assay [6], 6.39% (active). The values for the growth in assay [7] and in assay [8] were 126% and 91.2%, respectively.

Turning to `COc1cc(CNC(=O)CCCC/C=C/C(C)C)ccc1OCc1nnc(Nc2ccc([N+](=O)[O-])cc2)o1`, the growth in assay [1] is 48.6%; in assay [2], 108%; in assay [3], 71.9%; in assay [4], 67.3%; in assay [5], 55.2%; in assay [6] it was 24.6%. For the same compound, the growth in assay [7] is 83.6%; in assay [8] it was 71.6%.

For `O=[N+]([O-])c1ccc(-c2nc(N3CCOCC3)c3c4c(sc3n2)CCCC4)cc1`, the growth was 83.5% in assay [1]; 82.3% in assay [2]; 99.1% in assay [3]; 95.1% in assay [4]; 73.1% in assay [5]; 68.1% in assay [6]. Further, the figures for the growth in assay [7] and in assay [8] were 102% and 95.5%, respectively.

`CCCCOC(=O)OCc1cc(=O)c(O)co1`: the growth is 90.8% in assay [1]; 110% in assay [2]; 102% in assay [3]; 103% in assay [4]; 94.5% in assay [5]; 106% in assay [6]. The growth in assay [7] is 106%; in assay [8], 104%.

For `O=C(O)[C@@H]1c2ccccc2-c2ccccc2[C@H]1C(=O)O`, the growth in assay [1] is 102%; in assay [2] it was 114%; in assay [3], 100%; in assay [4] it was 101%; in assay [5], 94.6%; in assay [6], 92.6%. In addition, the growth was 100% in assay [7] and 105% in assay [8].

For `CCOC(=O)c1cc(-c2ccc([N+](=O)[O-])cc2)n(-c2ccc(C(=O)O)c(O)c2)c1C`, the growth in assay [1] was 38.2%; in assay [2] it was 95.7%; in assay [3], 50.6%; in assay [4], 93.2%; in assay [5] it was 53.9%; in assay [6], 49.4%. Besides, the growth is 98.9% in assay [7] and 86.8% in assay [8].

For `Cc1ccccc1/C=C1\CN(C(=O)OC(C)(C)C)C/C(=C\c2ccccc2C)C1=O`, the growth was 51.8% in assay [1]; 70.3% in assay [2]; 12% in assay [3]; 5.37% (active) in assay [4]; 19.2% in assay [5]; -53.9% (active) in assay [6]. Besides, the growth in assay [7] is 3.27% (active); in assay [8], -32.8% (active).

With `Cn1c(=O)c2c(nc(NC3=NS(=O)(=O)c4ccccc43)n2CC(=O)N2CCc3ccccc32)n(C)c1=O`, the growth is 91.3% in assay [1]; 91.7% in assay [2]; 101% in assay [3]; 95.2% in assay [4]; 103% in assay [5]; 97.9% in assay [6]. Also, the growth was 96.9% in assay [7] and 107% in assay [8].

Turning to `Cc1ccc(-c2nc(/C=C3/C(=O)Nc4ccccc43)c3ccccn23)cc1`, the growth in assay [1] was 80.7%; in assay [2], 104%; in assay [3], 94.3%; in assay [4] it was 64.8%; in assay [5] it was 37.2%; in assay [6], 66.8%. In addition, the growth in assay [7] was 109%; in assay [8], 88.4%.

Turning to `C=CCn1c(SCC(=O)NCc2cc(C)c(O)c(C)c2)nc2ccc(Cl)cc2c1=O`, the growth in assay [1] is 103%; in assay [2], 113%; in assay [3] it was 107%; in assay [4], 102%; in assay [5], 91.3%; in assay [6], 102%. Moreover, the figures for the growth in assay [7] and in assay [8] were 110% and 104%, respectively.

Take `CC1(C)c2[nH]c3ccccc3c2C[C@]2(C)[C@H]3CC=C4[C@@H]5C[C@@](C)(C(N)=O)CC[C@]5(C)CC[C@@]4(C)[C@]3(C)CC[C@@H]12`: the growth was 9.07% (active) in assay [1]; 58.7% in assay [2]; 59.3% in assay [3]; 61.2% in assay [4]; 29.3% in assay [5]; 40.9% in assay [6]. Moreover, the values for the growth in assay [7] and in assay [8] were 69.6% and 58.2%, respectively.

On to `C/C(=C(/c1ccc(Cl)cc1)c1ccc(OCCN2CCCC2)cc1)c1ccc(Cl)cc1`, for which the growth was 59.5% in assay [1]; 96.5% in assay [2]; 89.6% in assay [3]; 54.6% in assay [4]; 34.1% in assay [5]; 50.4% in assay [6]. The growth was 102% in assay [7] and 52.4% in assay [8].

Regarding `Nc1ncnc2c1N=C(c1ccc3c(c1)OCO3)CC(c1cccc(Nc3ccnc4cc(Cl)ccc34)c1)N2` (stereo not given), the growth was 43.3% in assay [1]; 74.5% in assay [2]; 51.6% in assay [3]; 25.4% in assay [4]; 8.54% (active) in assay [5]; 6.7% (active) in assay [6]. Further, the growth was 72% in assay [7] and 30.5% in assay [8].

For the compound `Cc1nc(N2CCOCC2)sc1S(N)(=O)=O`, the growth in assay [1] is 93%; in assay [2], 98.1%; in assay [3], 105%; in assay [4], 91.5%; in assay [5], 93.5%; in assay [6], 103%. Also, the growth in assay [7] is 104%; in assay [8], 94.1%.

Turning to `Clc1ccc(CNc2c3ccccc3nc3ccccc23)cc1`, the growth was 43.4% in assay [1]; 70.9% in assay [2]; 60.7% in assay [3]; 31% in assay [4]; 16% in assay [5]; 15.7% in assay [6]. Besides, the growth is -10.2% (active) in assay [7] and 35.6% in assay [8].

On to `COc1ccc(/C=C2\C(=O)N=C3N2NC(c2cc(Br)ccc2O)C=C(C)N3c2ccccc2)cc1` (stereo not given), for which the growth is 89.6% in assay [1]; 88% in assay [2]; 94.5% in assay [3]; 104% in assay [4]; 83.7% in assay [5]; 98.1% in assay [6]. Further, the growth in assay [7] was 87.1%; in assay [8], 102%.

With `O=C(NNC(=O)c1ccc(-n2cc(-c3ccccc3)nn2)cc1)Nc1ccccc1`, the growth in assay [1] was 102%; in assay [2], 97.9%; in assay [3], 105%; in assay [4], 101%; in assay [5], 99.4%; in assay [6] it was 94.3%. The results for the growth in assay [7] and in assay [8] were 116% and 107%, respectively.

`COC(=O)/C(CCC=C(C)C)=C1\[C@@H](OC(C)=O)C[C@@]2(C)[C@H]1C[C@@H](O)[C@H]1[C@@]3(C)CC[C@H](NCCN)[C@@H](C)[C@@H]3CC[C@@]12C`: the growth in assay [1] was 83.2%; in assay [2], 84.8%; in assay [3], 93.6%; in assay [4], 85.4%; in assay [5], 72.3%; in assay [6], 36.8%. Moreover, the figures for the growth in assay [7] and in assay [8] were 91.3% and 88.9%, respectively.

As for `COC(C(=O)[C@@H](O)[C@@H](C)O)[C@@H]1Cc2cc3cc(O[C@H]4C[C@@H](O[C@H]5C[C@@H](O)[C@H](O)C(C)O5)[C@H](O)C(C)O4)cc(O)c3c(O)c2C(=O)[C@H]1O[C@H]1C[C@@H](O[C@H]2C[C@@H](O[C@H]3C[C@@H](OC)[C@H](O)C(C)O3)[C@@H](O)C(C)O2)[C@H](O)C(C)O1` (stereo not given in full), the growth is 35.2% in assay [1]; 38.2% in assay [2]; 44.8% in assay [3]; 39.7% in assay [4]; 11.5% in assay [5]; 11.2% in assay [6]. Also, the growth in assay [7] is 63.7%; in assay [8], 40%.

For `COC1C[C@H](O[C@@H]2C[C@H](O[C@@H]3C[C@H](O[C@@H]4C(=O)c5c(cc6cc(O[C@H]7C[C@@H](O[C@H]8C[C@@H](O)[C@H](O)C(C)O8)[C@H](O)C(C)O7)c(C)c(O)c6c5O)C[C@H]4C(OC)C(=O)[C@@H](O)[C@@H](C)O)OC(C)[C@H]3O)OC(C)[C@@H]2O)OC(C)[C@@H]1O` (stereo not given in full), the growth in assay [1] was -4.81% (active); in assay [2] it was -20.4% (active); in assay [3] it was -62% (active); in assay [4] it was 9.73% (active); in assay [5] it was 4.52% (active); in assay [6] it was 4.82% (active). Also, the growth is -18.8% (active) in assay [7] and 4.61% (active) in assay [8].
